High-throughput results as filed in PubChem BioAssay.
Tg IFNy HTS = T. gondii growth inhibition under IFN-gamma. Toxoplasma gondii growth in IFN-gamma-treated host cells; hits give low values. activity change, negative = inhibition, % (no concentration beside the values). hit rate 3.8% among 69,000. AID 1259416; in the data active = activity change below about -70%, passing the limit was not always enough;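 also: host cells are HeLa cells infected with Toxoplasma gondii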
Numbers without * were called inactive; i = inactive; ! = repeats disagree. This is one part of a sample in which hits are shown more often than they occur.

SMILES	Tg IFNy HTS
CCN1CCOCC12CCN(C(=O)c1cnccn1)CC2	-11
COC1CCN(Cc2cn(-c3ccc(F)cc3F)nc2-c2ccccc2C)CC1	-5
Cn1cc(NC(=O)CN2CCc3onc(-c4ccc5c(c4)OCO5)c3C2)cn1	-17
CN(CCN1CCCC1)CC1(O)CCCN(Cc2ccc(F)c(F)c2)C1=O (stereo unspecified)	-2
COc1ccc2[nH]c(=O)c(CN(C(=O)c3ccco3)C(C)C)cc2c1	27
Cn1c(=O)c(C(=O)NCc2nnc(-c3ccccc3)o2)nc2ccccc21	15
Cc1nnc(SCCCNC(=O)[C@@H]2C[C@@H](O)CN2)s1	6
Cc1c(-c2ccccc2)n(CC(O)CN)c2ccccc12 (stereo unspecified)	-48
O=C(O)c1ccccc1Nc1ccccc1	-13
Cc1cc(NC(=S)NC(=O)c2cccs2)ccc1-c1cc2ccccc2oc1=O	-80*
Cc1cccc(-n2ncc3c(NCCCn4ccnc4)ncnc32)c1	58
O=C(CC1CC1)NCc1cnc2n1CCNCC2	-8
O=C(c1ccc(Cn2ccnc2)o1)N1CCCC(c2ccn[nH]2)C1 (stereo unspecified)	-39
Cc1ccc(CN2CCN(C3CCN(C(C)C)CC3)C(CCO)C2)cc1C (stereo unspecified)	4
O=C(Nc1cnn(-c2ncncc2N2CCCCC2)c1)C1CCCCC1	-80*
O=C(COC(=O)CN1C(=O)C(=O)c2ccccc21)Nc1nc2c(s1)CCCC2	-10
O=C(NCCCN1CCOCC1)c1csc(-c2ccc(N3CCCC3)nc2)n1	-1
CN(C)CC1(O)CCCN(S(=O)(=O)N(C)Cc2ccccc2)CC1 (stereo unspecified)	-78*
Cc1ccc(C(=O)O)cc1NC(=O)c1cccs1	-3
Cn1cccc1CNCCCSc1ncccn1	27
Cc1cnc(CNC(=O)c2c(=O)c3ccc(N4CCCN(C)CC4)nc3n3c2sc2ccccc23)cn1	-81*
O=C(c1ccc(OCCN2CCCCC2)cc1)c1c(-c2ccc(O)cc2)sc2cc(O)ccc12	-17
COc1cccc(CNC(=O)CCC2CCCN(c3nc4ccccc4s3)C2)c1 (stereo unspecified)	26
CCS(=O)(=O)N1CCC2(CC1)CC(N(C)Cc1ccco1)CO2 (stereo unspecified)	-7
O=C(/C=C/c1ccccc1)c1ccccc1	28
SMILES	Tg IFNy HTS
O=C(c1ccc(Br)cc1)N1CCc2c([nH]c3ccccc23)C1c1ccc(Cl)cc1 (stereo unspecified)	-95*
O[C@H]1CCN(Cc2nccs2)[C@@H]1Cc1cccnc1	5
O=c1ccc2cc(S(=O)(=O)N(Cc3ccco3)CC3CCCO3)ccc2[nH]1 (stereo unspecified)	30
CC(C)N(C)Cc1cc(=O)n2c(n1)CN(C(=O)c1ccc[nH]1)CCC2	2
Cc1ccc(NC(=O)CN2C(=O)CCc3cc(S(=O)(=O)N4CCCCC4C)ccc32)cc1C (stereo unspecified)	-84*
CC(C)n1c(SCC(=O)O)nc2ccccc21	29
CCc1nn(CC(=O)NCCOC)c(=O)c2cc3oc(C)cc3n12	-10
CC(C)c1cc(-c2n[nH]c(=O)n2-c2ccc3c(ccn3C)c2)c(O)cc1O	-79*
Fc1ccc(-c2ccc(C3[C@@H]4CN(Cc5ccccc5)C[C@H]3N4)cc2)cc1 (stereo partly specified)	-33
Cc1nnsc1C(=O)OCCN(C)c1ccc(C#N)cn1	-4
CC(C)NC(=O)N1CC[C@@H]2[C@H]1c1cc(-c3ccc(F)cc3)ccc1N(C)[C@@H]2CO	-63
COc1ccc(-c2nccn2CCCn2ccnc2)c2ccccc12	5
Cc1ccccc1OC1CN(C(=O)CC2C(=O)NCCN2C(C)C)C1 (stereo unspecified)	15
COc1ccc(-c2[nH]ncc2CNC(=O)c2ccc(N3CCOCC3)cc2)cc1	7
Cc1cccc2cc(CO)c(N3CCC(CO)(Cc4ccccc4)CC3)nc12	-77*
O=C(c1ccco1)N1C[C@H]2CN(c3cncnc3)C(=O)[C@@H]2C1	0
CCOCC12CCCOC1CCN(Cc1ccc(C)s1)C2 (stereo unspecified)	-88*
CCCC(=O)N1CCc2c([nH]c3ccccc23)C1c1ccc(OC)cc1 (stereo unspecified)	i
CN1CCN(S(=O)(=O)c2ccc(-c3cnc(N)c(C(=O)Nc4cccnc4)n3)cc2)CC1	-71*
CCCCN1CCN(Cc2ncccc2C(=O)O)CC1	1
OC1(c2cccnc2)CCN(c2ncc(-c3cccs3)c(-c3cccnc3)n2)CC1	70
CS(=O)(=O)CC(=O)N1Cc2cncn2CC(COCC2CCC2)C1 (stereo unspecified)	1
O=C(CCn1c2ccccc2c2ccccc21)N1CCn2cnnc2C1	-5
COc1ccc(Cl)cc1S(=O)(=O)N1CCc2nc(-c3ccccc3)sc2C1	-118*
O=c1[nH]c2cc(Cl)c(Cl)c([N+](=O)[O-])c2[nH]c1=O	17
SMILES	Tg IFNy HTS
Cc1ccc(N)cc1NS(C)(=O)=O	68
O=C([C@H]1CCCO1)N1CCC2(CC1)CN(CCO)c1ccccc12	-36
CCN1C(=O)CCc2cc(NS(=O)(=O)c3ccc(C#N)cc3)ccc21	-102*
CCS(=O)(=O)N1C[C@@H]2COC[C@]2(COCc2csc(C)n2)C1	4
O=C(c1cccnc1-c1cccc2c1CCNC2)N1C[C@H]2CC[C@@H]1C2	5
COc1cc2c(cc1CN(C)Cc1snnc1C)CCC2	-16
CC(C)(Oc1ccc(Cl)cc1)C(=O)N1CCOCC1	-14
Cc1ccc(C2c3[nH]c4ccccc4c3CCN2C(=O)c2ccc(Br)cc2)cc1 (stereo unspecified)	246
Cc1noc(CN2CCOc3c(O)cc(-c4ccc(C)s4)cc3C2)n1	0
COc1cc(=O)[nH]c(SCC(=O)Nc2ccc(Cl)cn2)n1	-21
Cc1ccc2c(c1C)-n1cccc1C1(CCN(C(=O)CCC3CCCC3)CC1)N2	33
CCOc1ccc(-c2cc(C(=O)Nc3n[nH]c(-c4cccs4)c3C)[nH]n2)cc1	-22
CN(C)CCCN1c2ccccc2CCc2ccccc21	-51
CCCC(NC(=O)C(C)(C)NC(=O)c1cccs1)c1cccs1 (stereo unspecified)	22
CCc1ccc(NC(=O)N2CCC3(CC2)c2cccn2-c2ccc(C)cc2N3CC)cc1	-47
Cc1nccn1-c1ccccc1CNC(=O)c1cc(C(C)C)nn1C	-2
OC1(C#CCN2CCCCCC2)CCCCC1	2
Cc1ccc(-c2ccnc(NCCSc3nnnn3C)n2)c(C)n1	-6
Cc1csc2ncnc(-c3cccc4[nH]ccc34)c12	-74*
O=C(NCc1ccc(F)cc1)Nc1ccc(-c2nc(-c3ccccc3)co2)cc1	58
Cc1cccc(NC(=O)c2nnn(Cc3nc(-c4ccc(Cl)cc4)oc3C)c2C)c1C	-4
O=C(Nc1cccc(F)c1)N1CC(C(=O)N2CCOCC2)C2(CCOCC2)C1 (stereo unspecified)	-6
CSc1cccc(NC(=O)c2ccc(-c3nc(CN4CCN(c5ccccc5)CC4)c(C)o3)cc2)c1	-33
CC(=O)C(C)(C)OC(=O)NCc1cccs1	32
OC1(C(F)(F)F)CC(c2cccs2)=NO1 (stereo unspecified)	-61
CCCOc1ccc(-c2noc(-c3c(O)c4cc(F)ccc4n(C)c3=O)n2)cc1	0
